From the supplement of paper PMC9897528

system: Scedosporium aurantiacum CBS 136046; test: growth inhibition relative to DMSO control (OD600); higher = more antifungal activity, active = 80 or more; extreme values may be limits of the assay; conditions: 5 µM; 72 h; 37 °C
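Further: conidia screened in RPMI 1640 medium under 5% CO2, growth read by spectrophotometer, medium with 0.5% DMSO serving as the untreated reference.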

Growth inhibition, inactive:
C[C@H](Cn1cnc2c(N)ncnc21)OCP(=O)(O)O 13.7%
O=c1cc(OCc2ccccc2)ccn1Cc1ccccc1 9.92%
CC(C)CCN1C(=O)C(C2=NS(=O)(=O)c3cc(NS(C)(=O)=O)ccc3N2)=C(O)[C@@H]2[C@H]3CC[C@H](C3)[C@@H]21 28.5%
C[C@@H](c1nc(-c2ccc(C#N)cc2)cs1)[C@](O)(Cn1cncn1)c1ccc(F)cc1F 60.6%
N[C@H](CCC(=O)N[C@@H](Cc1c[nH]c2ccccc12)C(=O)O)C(=O)O 1.28%
CC(=O)Oc1ccccc1C(=O)Nc1ncc([N+](=O)[O-])s1 12.7%
NC(=O)c1cnc2ccc(S(=O)(=O)c3ccccc3)cc2c1Nc1ccc(O)cc1 32.1%
Cc1ccc(N2CCC(CCOc3ccc(S(C)(=O)=O)cc3)CC2)nn1 24.5%
CCc1ccc(C2CC(C(F)(F)F)n3ncc(C(=O)NCc4ccc(OC)cc4)c3N2)cc1 (centres undefined) 34.5%
FC(F)(F)c1cc(C(F)(F)F)c2ccc3nc(-c4nnco4)cn3c2n1 4.29%
O=C(O)C[C@H]1CC[C@H](c2ccc(-c3ccc(Nc4ccc(C(F)(F)F)nc4)cn3)cc2)CC1 12.5%
O=[N+]([O-])c1ccc2c(CCc3c[nH]c4ccccc34)c[nH]c2c1 48.7%
NC(=O)c1ccc(I)c([N+](=O)[O-])c1 13.9%
O=C(O)c1ccc(-c2ccc(O[C@H]3O[C@H](CO)[C@@H](O)[C@H](O)[C@@H]3O)cc2)cc1 10.9%
